# Hits are enriched below; roughly 1.9% of the tested compounds scored in any of these assays.
# PABP polyA inh: blocks human PABP binding to poly(A) RNA. inhibition, % at 35 µM. 1% of 290,000 active. P11940. fluorescence polarization;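 further: calls also rest on retests at 20 µM and on dose response follow-up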
# GRK2 aptamer HTS: human GRK2 inhibition via aptamer displacement | P25098 | bead flow cytometry, FAM-aptamer displacement from GRK2 | inhibition of aptamer binding, % at 10 µM | 0.59% of 330,000 active;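 active means inhibition of aptamer binding above 40%, roughly 3 SD of noise, on plates passing a quality check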;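 further: median bead fluorescence of bound FAM aptamer so fluorescent compounds give negative values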
# PERK inhibitor: inhibitors of human PERK kinase | Q9NZJ5 | 0.17% of 220,000 active | CHO PERK-DD fusion, SEAP luminescence translation reporter | AID 1416 | inhibition, % at 5.6 µM;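 active means inhibition above the mean inhibition of all tested compounds plus 3 SD, set separately per screening campaign, cut at about 2.9% in these data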;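 further: PERK kinase domain activated by AP20187 dimerizer at 100 nM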
# Target sequence (Q9NZJ5 whole entry, looked up, the tested form may be a part): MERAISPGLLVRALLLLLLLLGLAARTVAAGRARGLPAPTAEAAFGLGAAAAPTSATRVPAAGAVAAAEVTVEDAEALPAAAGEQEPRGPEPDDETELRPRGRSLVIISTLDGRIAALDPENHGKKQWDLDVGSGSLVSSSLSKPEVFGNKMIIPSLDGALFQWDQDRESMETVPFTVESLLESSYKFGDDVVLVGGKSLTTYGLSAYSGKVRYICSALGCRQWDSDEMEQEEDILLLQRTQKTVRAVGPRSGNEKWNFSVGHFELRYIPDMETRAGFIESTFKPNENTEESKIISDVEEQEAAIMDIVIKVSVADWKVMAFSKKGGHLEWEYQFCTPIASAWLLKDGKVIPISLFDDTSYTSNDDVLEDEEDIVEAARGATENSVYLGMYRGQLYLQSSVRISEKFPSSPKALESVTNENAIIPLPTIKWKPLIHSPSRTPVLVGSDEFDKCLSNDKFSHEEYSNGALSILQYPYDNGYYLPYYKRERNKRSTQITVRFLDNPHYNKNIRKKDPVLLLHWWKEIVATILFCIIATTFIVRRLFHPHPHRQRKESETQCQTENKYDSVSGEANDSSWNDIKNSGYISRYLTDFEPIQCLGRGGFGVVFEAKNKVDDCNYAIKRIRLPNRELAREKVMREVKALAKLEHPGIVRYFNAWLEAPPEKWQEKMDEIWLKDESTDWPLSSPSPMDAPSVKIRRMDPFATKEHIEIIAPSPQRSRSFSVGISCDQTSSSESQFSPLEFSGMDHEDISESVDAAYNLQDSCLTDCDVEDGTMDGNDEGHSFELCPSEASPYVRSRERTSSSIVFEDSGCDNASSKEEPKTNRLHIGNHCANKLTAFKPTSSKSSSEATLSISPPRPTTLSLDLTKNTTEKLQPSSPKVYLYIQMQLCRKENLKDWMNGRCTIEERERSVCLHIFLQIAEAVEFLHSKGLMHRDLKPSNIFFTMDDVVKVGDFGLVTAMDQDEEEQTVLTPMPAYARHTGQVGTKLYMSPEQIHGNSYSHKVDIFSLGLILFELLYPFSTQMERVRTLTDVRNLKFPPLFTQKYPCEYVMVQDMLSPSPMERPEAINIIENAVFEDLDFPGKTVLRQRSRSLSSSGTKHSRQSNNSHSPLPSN
# eIF4H inh: inhibitors of RNA binding by human eIF4H | eIF4H fluorescence polarization binding assay | inhibition, % at 35 µM | 0.94% of 290,000 active | AID 2012;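 further: calls also rest on retests at 20 µM and on dose response follow-up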
# PABP1 MLLE inh: blocks PAM2 peptide binding to the PABP1 MLLE domain | P11940 | inhibition, % at 20 µM | GST-MLLE / FITC-PAM2 fluorescence polarization | 0.36% of 360,000 active; in the data active means inhibition above about 35%, passing the limit was not always enough
# GRK2 CP1: human GRK2 inhibition confirmation, cherry pick 1. shares compounds with GRK2 aptamer HTS. bead-bound GRK2, FAM-aptamer displacement, flow cytometry. aptamer displacement, % at 10 µM. 4% of 2,000 active. AID 504451;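 active means aptamer displacement above 40%, near three times the noise of non-fluorescent compounds, on plates passing quality checks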;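 further: negative values mostly reflect intrinsic compound fluorescence rather than true enhancement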
# FAM quench CP1: quenches fluorescent RNA aptamer, GRK2 hit artifact; shares compounds with GRK2 aptamer HTS; Carboxyfluorescein RNA aptamer on beads, flow cytometry quenching; stronger effect = lower value; fluorescence response (% of DMSO), % at 10 µM; 2,000 tested, under 10 active; AID 504580;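 active means compounds that quench the bead-bound fluorescent RNA probe, cutting fluorescence to under half of the solvent control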;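 further: counterscreen run without GRK2 so only probe quenching by compound is measured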
# GRK2 confirm 2: human GRK2 inhibition confirmation, cherry pick 2 | shares compounds with GRK2 aptamer HTS | bead-bound GRK2, FAM-aptamer displacement, flow cytometry | inhibition of aptamer binding, % at 10 µM | 360 tested, under 10 active | AID 504782;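 active means inhibition of aptamer binding above 40%, about triple the noise seen with nonglowing compounds, on plates passing quality control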;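 further: negative values mostly come from compounds that fluoresce themselves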
# FAM quench CP2: quenches fluorescent RNA aptamer, GRK2 hit artifact. 360 tested, under 10 active. carboxyfluorescein RNA aptamer beads, flow cytometry quenching; stronger effect = lower value. fluorescence response vs DMSO, % at 10 µM. shares compounds with GRK2 aptamer HTS;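 active means response vs DMSO under 50%, meaning signal dropped by over half, treated as fluorescence quencher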;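 further: labelled aptamer on streptavidin beads without GRK2 as a quench counter-screen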
# A number is an active result; . = inactive; ? = inconclusive; / = not tested or not shown. Unless noted, how the calls were made is not given here.
SMILES,PABP polyA inh,GRK2 aptamer HTS,PERK inhibitor,eIF4H inh,PABP1 MLLE inh,GRK2 CP1,FAM quench CP1,others
Cn1c(=N)c(S(=O)(=O)c2ccc(Cl)cc2)cc2c(=O)n3ccccc3nc21,/,/,.,/,/,/,/,
Cc1ccc(F)c(C2C3C=CCC(c4cccc(-c5ccc(N(C)C)cc5)c4)C3C(=O)N2Cc2ccccc2)c1 (stereo not drawn),.,.,/,.,.,.,.,
Cc1cccc(-c2nc3c(c(=O)c4ccccc4n3C)c(=O)n2-c2ccccc2)c1,.,.,.,.,.,/,/,
COc1ccc(CN2CCC[C@]3(N[C@H](c4ccc(C(F)(F)F)cc4)[C@@H]4C(=O)N(C)C(=O)[C@@H]43)C2=O)cc1,/,/,/,/,.,/,/,
Cn1c(=O)[nH]c(=O)c2c1nc(SCCN1CCOCC1)n2Cc1ccccc1,.,89,.,.,.,.,.,
O=C(CSc1nnc(Nc2ccccc2F)s1)NC(=O)CN1CCCC1=O,/,47,/,/,.,.,.,
CC(=O)Nc1ccccc1C(=O)C(=O)Nc1cccc(C(=O)NCc2ccc(C)cc2)c1,.,.,.,.,/,/,/,
c1ccc2cc(OCCOCCOc3ccc4ccccc4c3)ccc2c1,.,55,.,.,.,.,.,
CCOC(CNc1ncnc2sc(-c3ccccc3)cc12)OCC,.,48,/,.,.,.,.,
O=C(Nc1cccc(Cl)c1)c1cnc[nH]1,.,58.0,/,.,.,.,.,
C/C(=N\NC(=O)CN1CCN(S(=O)(=O)c2ccc(C)cc2)CC1)c1ccncc1,.,.,.,.,.,/,/,
O=C1C=C(NCc2ccco2)CC(c2ccc(Cl)cc2)C1 (stereo not drawn),.,86,.,.,.,.,.,
Cn1c(=O)oc2cc(S(=O)(=O)NCc3ccccn3)ccc21,.,52.0,.,.,.,.,.,
COc1ccc(S(=O)(=O)Cc2ccc(C(=O)NC3CCCCCC3)o2)cc1,.,.,/,.,.,/,/,
Nc1ccc(S(=O)(=O)c2ccc(N3CCOCC3)c(N)c2)cc1,/,/,/,/,.,/,/,
COc1ccc(C(=O)CC(C(=O)O)c2ccc(OC)c(OC)c2)cc1OC (stereo not drawn),/,/,/,/,.,/,/,
C/C(CC(=O)Nc1ccc(C)c(Cl)c1)=N\NC(=O)c1ccncc1,.,/,.,.,.,/,/,
Cc1ccc2ncccc2c1,/,.,/,/,.,/,/,
O=C(Cn1c(COc2ccccc2)nc2ccccc21)Nc1cccc(Cl)c1,.,100,.,.,.,/,/,GRK2 confirm 2=.;FAM quench CP2=.
CCN1C(=O)/C(=C\c2ccc3c(c2)OCO3)C(C(=O)OC)=C1C,.,.,.,.,.,/,/,
CC(=O)c1sc(NCc2ccc(C)cc2)nc1C,.,.,/,.,.,/,/,
Cc1cc(C(=O)CSc2nncn2C)c(C)n1-c1ccccc1,.,.,.,.,.,/,/,
CCCCCCSc1ccc([C@@H]2[C@H]3C(=O)N(CC)C(=O)[C@H]3[C@]3(C(=O)OC)CCCN23)cc1,/,.,/,/,.,/,/,
COc1cccc2[nH]c3ccccc3c(=O)c12,.,.,/,.,.,/,/,
O=S1(=O)N=C2CCCCCN2C(c2ccc(F)cc2)N1 (stereo not drawn),.,.,.,.,.,/,/,
SMILES,PABP polyA inh,GRK2 aptamer HTS,PERK inhibitor,eIF4H inh,PABP1 MLLE inh,GRK2 CP1,FAM quench CP1,others
COc1ccc(CNCCCC(=O)Nc2c(Cl)ccc(C)c2Cl)cc1OC,.,.,/,.,.,/,/,
NC(=S)N=Nc1c(O)n(CCCl)c2ccc(Br)cc12,.,.,.,.,.,/,/,
COc1ccc(OC)c(S(=O)(=O)N2CCN(c3ncccn3)CC2)c1,.,.,/,.,.,/,/,
CCc1ccc(CNC(=O)Cc2ccc(NC(=O)C3=C(C)OCCS3)cc2)cc1,.,.,/,.,.,/,/,
COc1ccc(/C=C/CN2CCN(CCc3ccccc3)C(CCO)C2)cc1 (stereo not drawn),.,90,.,.,.,.,.,
Cc1ccccc1NC(=O)CSCC(=O)Nc1ccccc1C,.,.,.,.,.,/,/,
CC(C)(C)c1ccc(C(=O)N2CCC(C(=O)NCCC3=CCCCC3)CC2)cc1,.,74,.,.,.,.,.,
Cc1ccc([N+](=O)[O-])cc1NC(=O)c1ccc2c(c1)OCO2,.,.,.,.,.,/,/,
CCOC(=O)C1=C(COC(=O)c2ccco2)NC(=O)NC1CC (stereo not drawn),/,83,/,/,.,.,.,
O=C(CN1C(=O)C2C3C=CC(C3)C2C1=O)OCC(=O)c1ccc(Cl)c([N+](=O)[O-])c1 (stereo not drawn),.,.,/,.,.,/,/,
CC(C)C[C@H]1CN=C(Nc2ccccc2)N1CCC1CCCCC1,.,.,/,.,.,/,/,
CNc1cncc(-c2ccc(OCCCN(C)C)nc2)n1,/,/,/,/,.,/,/,
O=CN/N=C/c1c(O)ccc2ccccc12,.,.,.,.,.,/,/,
CCCCCC(=O)Nc1ccc(N2CCOCC2)c(S(=O)(=O)Nc2ccc(OC)cc2)c1,/,82,/,/,.,.,.,
O=S(=O)([N-]c1nc2ccccc2nc1-[n+]1ccc(-c2ccncc2)cc1)c1ccccc1,.,.,.,?,.,/,/,
Cc1cccc(N=Nc2cnc(N)s2)c1,.,.,.,.,.,/,/,
CCc1c(C(=O)NC2CCCC2)csc1C,.,97,.,.,.,.,.,
COc1ccc(C(=O)NNC(=O)CSc2nc3c([nH]2)c(=O)n(C)c(=O)n3C)cc1,.,100,.,.,.,.,.,
COc1ccc(Cl)c2sc(N(CCN(C)C)C(=O)CCS(=O)(=O)c3ccc(C)cc3)nc12,/,.,/,/,.,/,/,
COc1ccc(CCNC(=O)CN2C(=O)NC(c3ccccc3)(c3ccccc3)C2=O)cc1,/,.,/,/,.,/,/,
Cc1ccc(C(=O)N2CCN(c3ccccn3)CC2)cc1[N+](=O)[O-],.,.,.,.,.,/,/,
O=C(NCCOc1nc(N2CCOCC2)nc(N2CCOCC2)n1)Nc1ccccc1,.,46,.,.,.,.,.,
O=c1c2ccccc2cnn1Cc1n[nH]c(=S)n1-c1ccccc1Cl,.,.,.,.,.,/,/,
